Screens from PubChem BioAssay.
Shown is part of a subset that was picked to be rich in hits.
Sa helicase inh = blocks Staphylococcus aureus DNA helicase | inhibition, % (concentration not given with the values) | purified S. aureus helicase, fluorescence unwinding assay | 120,000 tested, 0.05% active | AID 485395; in the data active = inhibition above about 25%, passing the limit was not always enough;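 also: 0% = mean of negative control wells and 100% = mean of positive control wells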
Sa growth 42C = inhibitors of Staphylococcus aureus growth at 42 °C | S. aureus RN4220 growth, OD600, 20 h; stronger effect = lower value | relative growth, % (test concentration not listed) | 170,000 tested, 0.53% active;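 active = relative growth at most 50% at the other temperature and 20+ points below 30 °C, or under 10% at both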
An asterisk follows results filed as active; ! = not confirmed by another sample.

How did N=Nc1c(O)n(Cc2ccccc2)c2ccccc12 do in these assays?
Sa helicase inh: 7; Sa growth 42C: 80

What do the screens show for `Cc1cc(C)n(-c2ccccc2)n1`?
Sa helicase inh: 11; Sa growth 42C: 108

Results for CCN1/C(=C/C2=CC(=O)CC(C)(C)C2)Sc2ccccc21 ?
Sa helicase inh: -76; Sa growth 42C: 1.0*

How did O=c1c2c(-c3cccs3)csc2[nH]c(=S)n1-c1ccccc1 do in these assays?
Sa helicase inh: 3; Sa growth 42C: 108

How did COc1cccc(/C=C2/Sc3ccc(C(=O)N4CC(C)CC(C)C4)cc3NC2=O)c1 (configuration not stated) do in these assays?
Sa helicase inh: 5; Sa growth 42C: 122

What do the screens show for `CCS(=O)(=O)c1nnnn1-c1ccccc1`?
Sa helicase inh: -3; Sa growth 42C: 0.1*

Results for COC(=O)c1ccc2c(=O)[nH]c(COC(=O)CNC(=O)c3cccs3)nc2c1 ?
Sa helicase inh: 32*; Sa growth 42C: 83

What do the screens show for `CN1C=C/C(=C\c2cc[n+](C)c3ccccc23)c2ccccc21`?
Sa helicase inh: 86*; Sa growth 42C: 0.6*

What do the screens show for `CO[C@H](C(=O)[C@@H](O)[C@@H](C)O)[C@@H]1Cc2cc3cc(O[C@H]4C[C@@H](O[C@H]5C[C@@H](O)[C@H](O)[C@@H](C)O5)[C@@H](O)[C@@H](C)O4)c(C)c(O)c3c(O)c2C(=O)[C@H]1O[C@H]1C[C@@H](O[C@H]2C[C@@H](O[C@H]3C[C@](C)(O)[C@H](O)[C@@H](C)O3)[C@H](O)[C@@H](C)O2)[C@H](O)[C@@H](C)O1`?
Sa growth 42C: -0.2*

Results for O=C(CCN1CCOCC1)c1ccc(O)cc1 ?
Sa growth 42C: 102

What do the screens show for `Cc1ccc(NC(=O)c2sc3nc4c(cc3c2N)CCCC4)cc1`?
Sa helicase inh: -1; Sa growth 42C: 87

What do the screens show for `CC(C)NC(=O)n1cc(F)c(=O)[nH]c1=O`?
Sa helicase inh: -4; Sa growth 42C: -0.6*

How did O=C(/C=C1\Sc2ccccc2NC1=O)NC1CCCCC1 do in these assays?
Sa helicase inh: 18; Sa growth 42C: 117

Results for CCN(CC)c1cc(C)c2cc(NC(=O)C3CC3)ccc2n1 ?
Sa helicase inh: 5; Sa growth 42C: 87

How did C=CCN(CC=C)Cn1nc(-c2c[nH]c3ccccc23)oc1=S do in these assays?
Sa helicase inh: -7; Sa growth 42C: 43*

Results for CCc1c(C)sc2c1CCN(Cc1ccccc1F)C2c1ccccc1 (configuration not stated) ?
Sa growth 42C: -1.3*

What do the screens show for `CCS(=O)(=O)c1ccc(OC)c(NN=c2c(=O)c3ccccc3c2=O)c1`?
Sa helicase inh: -33; Sa growth 42C: 99

How did NC1CCN(c2nc3c(cc2F)c(=O)c(C(=O)O)cn3-c2ccc(F)cc2F)C1 (configuration not stated) do in these assays?
Sa growth 42C: -1.0*

How did CC1C/C(=N/Nc2nc3ccccc3[nH]2)CC(C)(C)C1 (configuration not stated) do in these assays?
Sa helicase inh: 11; Sa growth 42C: 83

Results for O/N=C/c1ccc(Cl)cc1 ?
Sa helicase inh: 6; Sa growth 42C: 96

What do the screens show for `Cc1cc(C)c(C)c(OCC(O)CNC(C)C)c1` (configuration not stated)?
Sa helicase inh: 22

What do the screens show for `O=C(O)/C=C/C(=O)Nc1ccc(SC(F)(F)F)cc1`?
Sa helicase inh: -20; Sa growth 42C: 100

What do the screens show for `Clc1cc2c(c3ncccc13)OCN(CCC1=CCCCC1)C2`?
Sa helicase inh: 11; Sa growth 42C: 0.1*

How did CCOc1ccc(C(=O)CSc2nnc(CC)n2N)cc1 do in these assays?
Sa helicase inh: -12

Results for CN1C(=O)S/C(=C/c2ccc(-c3ccc(C(=O)O)c(Cl)c3)o2)C1=O ?
Sa helicase inh: 12; Sa growth 42C: 58

How did Cc1cc(-n2c(SCC(=O)Nc3nccs3)nc3ccsc3c2=O)ccc1Cl do in these assays?
Sa growth 42C: 100

Results for CN(Cc1ccccc1)S(=O)(=O)c1ccc2c(c1)n(C)c(=O)c(=O)n2C ?
Sa helicase inh: -3; Sa growth 42C: 87

Results for O=C(Nc1nnc(-c2ccc3c(c2)CCCC3)o1)C1CCCCC1 ?
Sa helicase inh: -17

How did CCCNC(=O)c1c(OC)cccc1OC do in these assays?
Sa helicase inh: -2; Sa growth 42C: 86

Results for CCc1ccc2[nH]c3nc(C)cc(C)c3c(=O)c2c1 ?
Sa helicase inh: 21; Sa growth 42C: 105

How did CN(C)c1cccc(C(=O)OC2CCCCC2=O)c1 (configuration not stated) do in these assays?
Sa helicase inh: 10; Sa growth 42C: 108

How did CCOC(=O)c1c(NC(C)=O)c2c3c(sc2n1Cc1ccccc1Cl)CCCC3 do in these assays?
Sa helicase inh: -21; Sa growth 42C: 92

What do the screens show for `CC(C)c1cc2cc(/C=C/C(=O)O)c(O)cc2o1`?
Sa helicase inh: 8; Sa growth 42C: -0.3*

What do the screens show for `Cc1ccc2cccc(OC(=O)c3ccc(Br)o3)c2n1`?
Sa helicase inh: -23; Sa growth 42C: 0.3*

What do the screens show for `O=C1c2ccccc2C(=O)c2c1oc1c3c(ccc21)OCN(Cc1ccccc1)C3`?
Sa helicase inh: 4; Sa growth 42C: 106

How did CCOC(=O)c1c(C)[n+]([O-])c2ccc3c(non3O)c12 do in these assays?
Sa helicase inh: 2; Sa growth 42C: 78

How did N#C/C(=N/Nc1ccc2c(c1)OCO2)C(=O)N1CCCC1 do in these assays?
Sa helicase inh: -31; Sa growth 42C: 95

What do the screens show for `O=C1c2cccc3cccc(c23)N1CNc1ncccn1`?
Sa helicase inh: 5; Sa growth 42C: 124

Results for Cc1cc2oc(=O)cc(Cn3ccsc3=N)c2cc1C(C)C ?
Sa helicase inh: 6; Sa growth 42C: 50*

How did CNc1nc2ccccc2[nH]1 do in these assays?
Sa helicase inh: -26; Sa growth 42C: 108

What do the screens show for `N=C1S/C(=C/c2ccccc2)C(=O)N1c1nonc1N`?
Sa helicase inh: 12; Sa growth 42C: 91

Results for COc1ccc(CCN=C=S)cc1 ?
Sa helicase inh: 23; Sa growth 42C: 9.0*

Results for Cc1ccc(NC(=O)COc2nc3nncn3nc2C)cc1 ?
Sa helicase inh: -2; Sa growth 42C: 106

How did Cc1cc(OCCCCCn2ccnc2)cc(C)c1Cl do in these assays?
Sa helicase inh: 31; Sa growth 42C: -0.9*

How did CN(CCOc1ccccc1)CCOc1ccccc1 do in these assays?
Sa helicase inh: -11; Sa growth 42C: 118

What do the screens show for `CCCCCC(=O)Nc1ccc(C(=O)CSc2nnc3n2CCCCC3)cc1`?
Sa helicase inh: 6; Sa growth 42C: 85

What do the screens show for `CCN(CC)Cc1nc2sc(C)c(C)c2c(=S)[nH]1`?
Sa helicase inh: -13; Sa growth 42C: -0.7*

How did c1ccc(CNc2nc3ccccc3n3nnnc23)cc1 do in these assays?
Sa helicase inh: -94; Sa growth 42C: 94

Results for O=S(=O)(c1ccccc1)c1nc(-c2cccs2)oc1N1CCCCC1 ?
Sa growth 42C: 106

Results for COc1cccc(OC)c1Cn1nnc2c(=O)[nH]c(C3CCN(C(=O)c4ccccc4)CC3)nc21 ?
Sa growth 42C: 11

Results for O=C(c1c(Cl)nc2sccn12)N1CCOCC1 ?
Sa helicase inh: 23; Sa growth 42C: 106

How did COc1ccc(-c2nc(N)sc2-c2ccccc2)cc1 do in these assays?
Sa helicase inh: 16

What do the screens show for `CCc1c(C)sc2c1CCN(C(=O)Nc1cc(OC)c(OC)c(OC)c1)C2c1ccccc1` (configuration not stated)?
Sa growth 42C: 94

Results for CCc1cc(-c2[nH]ncc2-c2cnn(-c3ccccc3)c2)c(O)cc1O ?
Sa helicase inh: 17; Sa growth 42C: 9.5*
